Data from PubChem BioAssay (NCI).
Where “and” joins values, the source holds several entries; their conditions need not be identical. Equal entries are not always repeated. The panel holds about 83,000 compounds, 20% with a hit somewhere; the sample as a whole holds those more often.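 Interpretation: 100, growth as untreated; towards 0, rising growth inhibition; 0, no net growth; 0 to -100, cell death. Compounds scoring below 10 were considered active.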 Calls of active or inactive are those of the source.

test system: HCT-15 colon; assay: NCI-60 one-dose screen, 48 h (100 = growth as untreated, 0 = no growth, -100 = all killed); conditions: 0.01 µM
Description: Growth inhibition of the HCT-15 human tumor cell line is measured as a screen for anti-cancer activity. Cells are grown in 96 well plates and exposed to the test compound for 48 hours. Compounds are tested at a single concentration, which is 10^-5 M for most compounds. The reported endpoint is percent growth (GI% or GIPRCNT), where numbers from 0 - 100% represent growth inhibition, and numbers from -100% - 0 represent cell death. For example, a value of 40 represents 60% growth inhibition. A value of 0 means no net growth occurred over the course of the experiment. A value of -40 indicates 40% of cells at the beginning of the experiment died by the end of the experiment. A value of -100 means all cells are dead at the end of the experiment.
NCI-60 Human Tumor Cell Lines Screen was performed using the standard one-dose NCI protocol, which is described in more detail at https://dtp.cancer.gov/discovery_development/nci-60/default.htm.
Compounds with GIPRCNT values below 10 were considered active. Activity score was based on GIPRCNT using the following formula: […]
Score is 0 for GIPRCNT values of 100 or above, 50 for GIPRCNT values of 0, and 100 for GIPRCNT values of -100.

| SMILES | growth |
| --- | --- |
| CC(=O)O[C@H]1C(=O)[C@@]2(C)[C@H]([C@H](OC(=O)c3ccccc3)[C@]3(O)C[C@H](OC(=O)[C@H](O)[C@@H](NC(=O)c4ccccc4)c4ccccc4)C(C)=C1C3(C)C)[C@]1(OC(C)=O)CO[C@@H]1C[C@@H]2O | 87.3% (inactive) |

same assay, conditions: 2.5 µM

| SMILES | growth |
| --- | --- |
| CC(=O)O[C@H]1C(=O)[C@@]2(C)[C@H]([C@H](OC(=O)c3ccccc3)[C@]3(O)C[C@H](OC(=O)[C@H](O)[C@@H](NC(=O)c4ccccc4)c4ccccc4)C(C)=C1C3(C)C)[C@]1(OC(C)=O)CO[C@@H]1C[C@@H]2O | 13.2% (inactive) |

same assay, conditions: 5 µM

| SMILES | growth |
| --- | --- |
| CC(=O)O[C@H]1C(=O)[C@@]2(C)[C@H]([C@H](OC(=O)c3ccccc3)[C@]3(O)C[C@H](OC(=O)[C@H](O)[C@@H](NC(=O)c4ccccc4)c4ccccc4)C(C)=C1C3(C)C)[C@]1(OC(C)=O)CO[C@@H]1C[C@@H]2O | 12.4% (inactive) |

same assay, conditions: 10 µM

| SMILES | growth |
| --- | --- |
| CC[C@@]1(OC(=O)CN(C)C)C(=O)OCc2c1cc1n(c2=O)Cc2cc3c(N)cccc3nc2-1 | 6.43% (active) |
| Cn1c2nc3ccccc3c-2nc2ccccc21 | 94.9% (inactive) and 85.2% (inactive) |
| Cc1cc(O)c2c(c1O)C(=O)C13C(=C2O)C(=O)C2C(O)C1C1C(O)C3C(=O)C3=C(O)c4c(O)cc(C)c(O)c4C(=O)C321 (stereo not given) | 16.4% (inactive) |
| CCOC(=O)[C@]1(Br)CC[C@@]1(Br)C(=O)OCC | 89.2% (inactive) |
| CCC(C)(c1ccc(O)c(C)c1)c1ccc(O)c(C)c1 | 99.1% (inactive) |
| CCC(=O)Oc1ccc(/C=N/NC(N)=S)nc1 | 65% (inactive) |
| COc1ccc(C(C#N)=C2C=CC(=NO)C=C2)cc1 | 91.5% (inactive) |
| C=C1N(C)c2ccc(Cl)cc2C1(C)C | 106% (inactive) |
| CN(CC(=O)O)c1ccc(/C=C/c2ccnc3ccccc23)cc1 | 84.5% (inactive) |
| O=C(NC(=S)Nc1ccccn1)c1ccccc1 | 100% (inactive) |
| COc1ccc2c(c1)[nH]c1c(/C=C/c3ccccc3)nccc12 | 43.9% (inactive) |
| S=P(N1CC1)(N1CC1)N1CC1 | 106% (inactive) and 84.9% (inactive) |
| Nc1nc(N)c2cc(Sc3ccc4ccccc4c3)ccc2n1 | 22.6% (inactive) |
| NCc1c(O)ccc2ccccc12 | 98.2% (inactive) |
| CC(=O)O[C@H]1C(=O)[C@@]2(C)[C@H]([C@H](OC(=O)c3ccccc3)[C@]3(O)C[C@H](OC(=O)[C@H](O)[C@@H](NC(=O)c4ccccc4)c4ccccc4)C(C)=C1C3(C)C)[C@]1(OC(C)=O)CO[C@@H]1C[C@@H]2O | -26.2% (active) and 11.5% (inactive) |
| N#CC(=C1C=CC(=NO)C=C1)c1ccccc1 | 9.7% (active) |
| N#C/C(=C/N1C(=O)/C(=C/c2ccc([N+](=O)[O-])cc2)SC1=S)c1nc2ccccc2s1 | 95.6% (inactive) |
| Cc1cc(Cl)ccc1NC(=O)/C(Cl)=C1/Sc2ccccc2NC1=O | 88.2% (inactive) |

| SMILES | growth |
| --- | --- |
| COc1ccc2oc(-c3ccc(Cl)cc3)c(N3CCN(C)CC3)c2c1 | 28.9% (inactive) |
| S=C1SCN(CCc2ccccc2)CN1CCc1ccccc1 | 95.1% (inactive) |
| O=C1c2ccccc2CCC1(Br)Br | -57% (active) |
| O=C1C=CC(=O)N1c1ccc(N2C(=O)C=CC2=O)cc1 | 91.4% (inactive) |
| O=C1C(Cl)=C(Cl)C(Cl)(Cl)C(Cl)C1(Cl)Cl (stereo not given) | 91.3% (inactive) |
| Cc1c(-c2ccccc2)[nH]c2ccccc12 | 106% (inactive) |
| O=C(CNS(=O)(=O)Cc1ccccc1)NNc1ccccc1 | 27.8% (inactive) |
| CN(C)c1ccc(/C=C/c2ccnc3ccccc23)cc1N | 59.5% (inactive) |
| O=[N+]([O-])c1cc(S(=O)(=O)Nc2ccccc2)ccc1Cl | 96.5% (inactive) |
| O=Nc1ccc(Nc2ccccc2)cc1 | 81.2% (inactive) |
| COc1cccc(C(c2cc3c(cc2O)OCO3)N2CCOCC2)c1OC (stereo not given) | 97.4% (inactive) |
| COc1ccc(N)c2c1C(=O)c1ccccc1C2=O | 87.1% (inactive) |
| O=S(=O)(c1cc(Cl)ccc1O)c1cc(Cl)ccc1O | 94.2% (inactive) |
| ClCCn1c(CCl)nc2ccc(Cl)cc21 | -31.5% (active) |
| O=C1c2cccc3cc([N+](=O)[O-])cc(c23)C(=O)N1CCN1CCCC1 | -7.27% (active) |
| COc1cc(N)ccc1Nc1c2ccccc2nc2ccccc12 | -10.1% (active) |
| O=C(O)c1ccccc1.[Ag] | 110% (inactive) |
| CN(C)CCNc1cccc2sc3ccc(O)cc3c(=O)c12 | 26.9% (inactive) |

same assay, conditions: 100 µM

| SMILES | growth |
| --- | --- |
| S=P(N1CC1)(N1CC1)N1CC1 | 57.5% (inactive) |
